# From ChEMBL document CHEMBL3988442, “University of Dundee, Small-Polar-MMV Screening Library” (2021)
# Screen size: about 53,000 compounds; about 900 (1.7%) showed an effect of 50% or more. Only a selection was taken, and strong results are over-represented in it overall.
# Tested on: Mycobacterium tuberculosis
# Test: Cornell - Phenotypic assay to identify agents that inhibit growth of Mycobacterium tuberculosis
# Format: functional
# Parameters: scale not given: direction of the effect not stated beside the values
# Conditions: 10 mM as filed; unlikely as a test dose
row,SMILES,Percent Effect [%]
1,Cc1noc(C)c1-c1cccc(C2CN(S(=O)(=O)N(C)C)CCO2)n1 (stereo not drawn),37.24
2,CC(=O)N1CCCN(C(=O)NCCNc2cnccn2)CC1,8.364
3,CCn1cc(NC(=O)CN2C(=O)CC(C)(C)c3ccccc32)cn1,23.89
4,COc1cc(CNC(=O)c2csc(Br)c2)ccn1,5.577
5,Cn1cc(-c2cnc(N3CCOCC3)nc2)cc1C(=O)O,44.3
6,Cc1cn2c(n1)CCC(NC(=O)CCOc1cccc(F)c1)C2 (stereo not drawn),5.433
7,Cc1cc(C)nc(N2Cc3cnn(Cc4ccc(F)cc4)c3C2)n1,1.875
8,O=C(N[C@H]1CN(c2nc(CO)cs2)C[C@@H]1C1CC1)C1CCCCC1,56.52
9,Cc1cc(N2CCOCC(Cc3ccc4[nH]ccc4c3)C2)ncn1 (stereo not drawn),26.85
10,O=C(NCCOc1ccccc1)NCC(O)c1cccs1 (stereo not drawn),1.907
11,Cc1nc(C)n(CC2CN(CC(=O)NC3CCCC3)CCO2)n1 (stereo not drawn),-1.047
12,COCCN1C[C@@H]2[C@@H](OC)CCN(S(=O)(=O)c3cccnc3)[C@@H]2C1.O=C(O)C(F)(F)F.O=C(O)C(F)(F)F,21.64
13,CC(C)CN1C[C@H]2CCN(C(=O)NC3CCCC3)CC[C@H]2S1(=O)=O,15.88
14,Cc1cccc(NC(C)C(=O)Nc2nccs2)c1 (stereo not drawn),6.251
15,CN(Cc1cc2cc(F)ccc2[nH]1)C(=O)C1CC(=O)N(C2CCCC2)C1 (stereo not drawn),65.9
16,c1ccc(COc2ccccc2NC2CCOCC2)nc1,50.88
17,Cc1noc(C)c1S(=O)(=O)NCC(O)c1ccc2c(c1)CCO2 (stereo not drawn),-26.48

row,SMILES,Percent Effect [%]
1,O=C(CCCOCc1ccccc1)N1CCCC(c2ncc[nH]2)C1 (stereo not drawn),18.83
2,O=C(c1cc(COc2ccc3c(c2)OCO3)[nH]n1)N1CCOCC1,35.93
3,CCC(C)CNc1ccc2oc(COC)nc2c1 (stereo not drawn),35.01
4,CCSc1ncccc1C(=O)NCc1ccc(N(C)C)cc1,4.638
5,Cc1cccc(COc2ccc(C(C)NC(=O)CNC(N)=O)cc2)c1 (stereo not drawn),14.07
6,CCCN(CCC)c1ncc(S(=O)(=O)c2ccc(OC)cc2)c(N)n1,26.01
7,O=C(Nc1ccccn1)c1csc(NC2CCCC2)n1,105.8
8,Cc1cncc(C2CCN(Cc3cnc(C)nc3)CC2)n1,56.88
9,Cc1cc(NC(=O)C(C)N2CCN(c3ccccc3F)CC2)no1 (stereo not drawn),2.813
10,CCCC(O)CN1CC(C)(C)CN(C(=O)c2ccccc2)CC1=O (stereo not drawn),6.323
11,CC(C)Oc1cccc(-c2nc3c([nH]2)CCCNC3=O)c1,-4.933
12,Cc1nc(NC2CCCC2)cc(C2CCN2C(=O)c2ccccn2)n1 (stereo not drawn),-60.39
13,O=C(Nc1ccccc1)c1ccc(NCc2ccncc2)nn1,71.71
14,CS(=O)(=O)N1CCN(Cc2ccc(F)cc2Br)CC1,31.68
15,CCn1ncc(CN2CCC(c3ncc(Cl)cc3S(C)(=O)=O)CC2)c1C,50.49
16,Cc1noc(NC(=O)c2ccccc2)n1,-1.268
